# The supplement of paper PMC8728848
# The full list was thinned out, with the strongest signals kept by preference.
# B1: HPL (Tachypleus tridentatus) (protein)
# chain: MEDDCTCVTDRSLEGKLMKHPSTPAVYQILDGCRRLVPNPPTYNNIYKNWECIQSNILEKLLCKCDSLSNGAELIKGSGDTVYLLSNGVKRPIADPETFNGFCFDWNKIKTYSDIVINSLSTGPIIIIKHHHHHH
# Experiments:
# Test in all cases: glycan array binding signal (z-score within array); higher = stronger binding
# Details in all cases: glycan notation: IUPAC condensed, linker removed
# [1] = target: Fuc(a1-2)Gal
# In short: (§1)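 The Consortium for Functional Glycomics database supplied 3228 glycan arrays, of which those lacking an available protein sequence were dropped. The binding signal, a within-array Z-score, was averaged across arrays of the same protein sequence and across linkers. Negative scores can be read as non-binding.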
# [2] = target: Fuc(a1-2)Gal(b1-3)GlcNAc(b1-2)Man(a1-3)[Fuc(a1-2)Gal(b1-3)GlcNAc(b1-2)Man(a1-6)]Man(b1-4)GlcNAc(b1-4)GlcNAc
# In short: as §1
# [3] = target: Fuc(a1-2)Gal(b1-3)GlcNAc(b1-3)[Neu5Ac(a2-6)Gal(b1-4)GlcNAc(b1-6)]Gal(b1-4)Glc
# In short: as §1
# [4] = target: Fuc(a1-2)Gal(b1-4)GlcNAc(b1-2)Man(a1-3)[Fuc(a1-2)Gal(b1-4)GlcNAc(b1-2)Man(a1-6)]Man(b1-4)GlcNAc(b1-4)[Fuc(a1-6)]GlcNAc
# In short: as §1
# [5] = target: Fuc(a1-2)Gal(b1-4)[Fuc(a1-3)]GlcNAc(b1-2)[Fuc(a1-2)Gal(b1-4)[Fuc(a1-3)]GlcNAc(b1-4)]Man(a1-3)[Fuc(a1-2)Gal(b1-4)[Fuc(a1-3)]GlcNAc(b1-2)Man(a1-6)]Man(b1-4)GlcNAc(b1-4)GlcNAc
# In short: as §1
# [6] = target: Fuc(a1-2)Gal6S(b1-3)GlcNAc
# In short: as §1
# [7] = target: Fuc(a1-2)[Gal(a1-3)]Gal(b1-3)GlcNAc(b1-2)Man(a1-3)[Fuc(a1-2)[Gal(a1-3)]Gal(b1-3)GlcNAc(b1-2)Man(a1-6)]Man(b1-4)GlcNAc(b1-4)GlcNAc
# In short: as §1
# [8] = target: Gal(a1-3)Gal(b1-3)GlcNAc(b1-2)Man(a1-3)[Gal(a1-3)Gal(b1-3)GlcNAc(b1-2)Man(a1-6)]Man(b1-4)GlcNAc(b1-4)GlcNAc
# In short: as §1
# [9] = target: Gal(a1-3)Gal(b1-3)[Fuc(a1-4)]GlcNAc(b1-2)Man(a1-3)[Gal(a1-3)Gal(b1-3)[Fuc(a1-4)]GlcNAc(b1-2)Man(a1-6)]Man(b1-4)GlcNAc(b1-4)GlcNAc
# In short: as §1
# [10] = target: Gal(a1-3)Gal(b1-4)Glc
# In short: as §1
# [11] = target: Gal(a1-6)Glc
# In short: as §1
# [12] = target: Gal(b1-3)GlcNAc
# In short: as §1
# [13] = target: Gal(b1-3)GlcNAc(b1-3)Gal(b1-4)[Fuc(a1-3)]GlcNAc
# In short: as §1
# [14] = target: Gal(b1-3)GlcNAc(b1-3)GalNAc
# In short: as §1
# [15] = target: Gal(b1-3)[Fuc(a1-4)]GlcNAc(b1-2)Man
# In short: as §1
# [16] = target: Gal(b1-3)[Fuc(a1-4)]GlcNAc(b1-3)Gal(b1-3)[Fuc(a1-4)]GlcNAc
# In short: as §1
# [17] = target: Gal(b1-4)GlcNAc(a1-6)Gal(b1-4)GlcNAc
# In short: as §1
# [18] = target: Gal(b1-4)GlcNAc(b1-2)Man(a1-3)[GlcNAc(b1-2)Man(a1-6)]Man(b1-4)GlcNAc(b1-4)GlcNAc
# In short: as §1
# [19] = target: Gal(b1-4)GlcNAc(b1-2)[Gal(b1-4)GlcNAc(b1-4)]Man(a1-3)[GlcNAc(b1-4)][Gal(b1-4)GlcNAc(b1-2)Man(a1-6)]Man(b1-4)GlcNAc(b1-4)GlcNAc
# In short: as §1
# [20] = target: Gal(b1-4)GlcNAc(b1-3)Gal(b1-4)GlcNAc(b1-2)[Gal(b1-4)GlcNAc(b1-3)Gal(b1-4)GlcNAc(b1-6)]Man(a1-6)[Gal(b1-4)GlcNAc(b1-3)Gal(b1-4)GlcNAc(b1-2)Man(a1-3)]Man(b1-4)GlcNAc(b1-4)GlcNAc
# In short: as §1
# [21] = target: Gal(b1-4)GlcNAc(b1-3)Gal(b1-4)GlcNAc(b1-3)Gal(b1-4)GlcNAc(b1-3)Gal(b1-4)GlcNAc(b1-3)Gal(b1-4)GlcNAc(b1-3)Gal(b1-4)GlcNAc(b1-2)Man(a1-3)[Gal(b1-4)GlcNAc(b1-3)Gal(b1-4)GlcNAc(b1-3)Gal(b1-4)GlcNAc(b1-3)Gal(b1-4)GlcNAc(b1-3)Gal(b1-4)GlcNAc(b1-3)Gal(b1-4)GlcNAc(b1-2)Man(a1-6)]Man(b1-4)GlcNAc(b1-4)GlcNAc
# In short: as §1
# [22] = target: Gal6S(b1-4)GlcNAc
# In short: as §1
# [23] = target: GalNAc(b1-3)Gal(a1-6)Gal(b1-4)Glc
# In short: as §1
# [24] = target: GalNAc(b1-4)GlcNAc(b1-2)Man
# In short: as §1
# [25] = target: GlcNAc(a1-3)Gal(b1-4)GlcNAc
# In short: as §1
# [26] = target: GlcNAc(a1-6)Gal(b1-4)GlcNAc
# In short: as §1
# [27] = target: GlcNAc(b1-3)Gal(b1-4)GlcNAc(b1-2)Man(a1-3)[GlcNAc(b1-3)Gal(b1-4)GlcNAc(b1-2)Man(a1-6)]Man(b1-4)GlcNAc(b1-4)[Fuc(a1-6)]GlcNAc
# In short: as §1
# [28] = target: GlcNAc(b1-3)Gal(b1-4)GlcNAc(b1-2)[GlcNAc(b1-3)Gal(b1-4)GlcNAc(b1-6)]Man(a1-6)[GlcNAc(b1-3)Gal(b1-4)GlcNAc(b1-2)Man(a1-3)]Man(b1-4)GlcNAc(b1-4)GlcNAc
# In short: as §1
# [29] = target: GlcNAc(b1-3)Gal(b1-4)GlcNAc(b1-3)Gal(b1-4)GlcNAc(b1-3)GalNAc
# In short: as §1
# [30] = target: GlcNAc(b1-3)Man
# In short: as §1
binder,measurement,setting,value
B1,glycan array binding signal (z-score),[1],-0.153
same,glycan array binding signal (z-score),[2],4.15
same,glycan array binding signal (z-score),[3],-0.343
same,glycan array binding signal (z-score),[4],3.19
same,glycan array binding signal (z-score),[5],2.19
same,glycan array binding signal (z-score),[6],0.027
same,glycan array binding signal (z-score),[7],-0.163
same,glycan array binding signal (z-score),[8],3.2
same,glycan array binding signal (z-score),[9],2.31
same,glycan array binding signal (z-score),[10],0.05
same,glycan array binding signal (z-score),[11],1.55
same,glycan array binding signal (z-score),[12],-0.177
same,glycan array binding signal (z-score),[13],-0.309
same,glycan array binding signal (z-score),[14],-0.36
same,glycan array binding signal (z-score),[15],1.71
same,glycan array binding signal (z-score),[16],-0.131
same,glycan array binding signal (z-score),[17],-0.342
same,glycan array binding signal (z-score),[18],-0.178
same,glycan array binding signal (z-score),[19],5.11
same,glycan array binding signal (z-score),[20],2.19
same,glycan array binding signal (z-score),[21],-0.206
same,glycan array binding signal (z-score),[22],-0.335
same,glycan array binding signal (z-score),[23],-0.402
same,glycan array binding signal (z-score),[24],-0.379
same,glycan array binding signal (z-score),[25],-0.255
same,glycan array binding signal (z-score),[26],-0.429
same,glycan array binding signal (z-score),[27],0.104
same,glycan array binding signal (z-score),[28],0.395
same,glycan array binding signal (z-score),[29],-0.251
same,glycan array binding signal (z-score),[30],0.24
